Test results: PubChem BioAssay (Tox21)
Results filed as inconclusive are left out. Entries that show only a call come without a potency. Values without a mark were called inactive. Active and inactive are the calls of the source. The call rests on the fitted dose curve.

assay: p53 small molecule agonists, cell-based qHTS assay with human liver microsomes: qHTS cell viability counter screen (AID 1963579); details: p53RE-bla HCT-116 viability, ATP luminescence, 16 h, HLM; series mostly up to 66 µM; activity change, negative = cytotoxicity: at the top concentration; further: nearly all actives have a fitted effect of over 45% in size
From the text: National Center for Advancing Translational Sciences [NCATS]
Division of Preclinical Innovation [DPI]
U.S. Environmental Protection Agency [EPA]
National Institutes of Environmental Health Sciences [NIEHS]
National Toxicology Program [NTP]
U.S. Food and Drug Administration [FDA]
p53, a tumor suppressor protein, is activated following cellular insult, including DNA damage and other cellular stresses. The activation of p53 regulates cell fate by inducing DNA repair, cell cycle arrest, apoptosis, or cellular senescence. The activation of p53, therefore, is a good indicator of DNA damage and other cellular stresses. […] The activation of the reporter gene under culture conditions can be detected by fluorescence intensity. This cell line was used to screen the Tox21 10K compound library in the condition of presence of human liver microsomes and to identify agonists that activate the p53 signaling pathway after in vitro metabolic activation (Ooka et al., Archive of Toxicology 96:1975-1987, 2022).
Tox21 Assay Protocol Summary:
The p53RE-bla cells were dispensed at 4,000cells/3ul/well in 1536-well black-clear bottom plates. After the assay plates were incubated at 37 C, 5% CO2 incubator for 5 hours, 23 nL of compounds dissolved in DMSO, positive controls or DMSO only was transferred to the assay plate. Following compound addition, 3 uL of human liver microsomes (XenoTech, Kansas City, KS) at final concentration of 0.5 mg/mL and 1uL of B-Nicotinamide adenine dinucleotide 2'-phosphate (NADPH) at final concentration of 0.5 mg/mL were transferred to the assay plate. The plates were incubated at 37 C for 16 hours. 1 uL of LiveBLAzer detection mixture was added to each well and the plates were incubated at room temperature in the dark for 2 h. Fluorescence intensity at 460 and 530 nm emission and 405 nm excitation were measured by an Envision plate reader. For cell viability readout that measures cytotoxicity, 4 ul/well of CellTiter-Glo reagent was added into the assay plates using a Flying Reagent Dispenser. After 30 min incubation at room temperature, the luminescence intensity in the plates was measured using a ViewLux plate reader.

SMILES | activity change, negative = cytotoxicity | Potency
O=C/C=C/c1ccco1 | 3.37% | –
CCc1cc(C)cc(CC)c1-c1c(OC(=O)C(C)(C)C)n2n(c1=O)CCOCC2 | 0.086% | –
CCCCCCCCCCCCCCCl | 6.32% | –
CCCC(=O)Cl | -0.549% | –
C[C@]12CC[C@H]3[C@@H](CC=C4C[C@@H](O)CC[C@@]43C)[C@@H]1CC[C@@H]2O | -0.338% [at 30.3 µM] | –
C=CC(=O)OCCCCCC(C)C | – | inactive
Nc1cccnc1 | – | inactive
C#CC(C)(C)NC(=O)c1cc(Cl)cc(Cl)c1 | – | inactive
CNC(=O)CSP(=S)(OC)OC | – | inactive
O=[N+]([O-])c1ccccc1 | – | inactive
CCC(C)Cl (stereo not given) | 2.25% | –
CC(O)CCO (stereo not given) | – | inactive
c1ccc2c(c1)sc1ccccc12 | – | inactive
CCOP(=S)(OCC)Oc1cnc2ccccc2n1 | – | inactive
O=C(CCl)c1ccccc1 | – | inactive
C#CCN(C)[C@H](C)Cc1ccccc1 | – | inactive
Cc1ncc(CNC(=O)N(CCCl)N=O)c(N)n1 | 1.57% [at 30.3 µM] | –
CC(C)NC(=O)N1CC(=O)N(c2cc(Cl)cc(Cl)c2)C1=O | – | inactive
CC(C)(C#N)N=NC(C)(C)C#N | – | inactive
CC(C)NC(C)C | – | inactive

SMILES | activity change, negative = cytotoxicity | Potency
COC(=O)Nc1nc2ccccc2[nH]1 | – | inactive
O=[N+]([O-])c1ccccc1-c1ccccc1 | 12.9% | –
O=C1CC(=O)NC(=O)N1 | 13.4% | –
N#CC(Cl)Cl | -3.39% | –
ClCCN1CCCC1 | -2.81% [at 30.3 µM] | –
CCCCCCCCCCCCCCCC[N+](C)(C)C | – | inactive
CN(C)c1ccc(C(=O)c2ccc(N(C)C)cc2)cc1 | -1.87% | –
O=S(=O)(Cl)Cl | -0.932% | –
O=C(O)C(Br)Br | – | inactive
CC(C)=CC1C(C(=O)OCN2C(=O)C3=C(CCCC3)C2=O)C1(C)C (stereo not given) | – | inactive
O=C(Cl)C(Cl)Cl | 6.9% | –
C[C@]12CCC(=O)C=C1CC[C@@H]1[C@@H]2CC[C@]2(C)C(=O)CC[C@@H]12 | – | inactive
c1ccc2c(c1)CCCC2 | – | inactive
C1CS1 | -3.61% | –
CCOP(=S)(OCC)Oc1ccc([N+](=O)[O-])cc1 | – | inactive
CNC(=S)S | – | inactive
CC(C)=CC1C(C(=O)OCc2cccc(Oc3ccccc3)c2)C1(C)C (stereo not given) | – | inactive
C[C@]12CCC(=O)C(O)=C1CC[C@@H]1[C@@H]2CC[C@]2(C)C(=O)CC[C@@H]12 | – | inactive
CC(C)Oc1cc(-n2nc(C(C)(C)C)oc2=O)c(Cl)cc1Cl | – | inactive
OC[P+](CO)(CO)CO | -0.893% | –
